High-throughput results deposited in PubChem BioAssay by National Center for Advancing Translational Sciences (NCATS).
Pol iota inh – DNA polymerase iota (human) inhibition | Potency, µM (highest dose often 115 µM), inactives show at the highest dose activity, negative = inhibition, usual class: inhibitors | Q9UNA4 | 390,000 compounds, 1% hits | Pol iota fluorescent replication assay, 10 min; note: potency is the fitted concentration of half-maximal effect
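Pol iota at 10 nM preincubated 15 min with compounds at room temperature; reaction started with fluorescent substrate, 50 nM final. Fluorescence read kinetically at 0 and 10 min; buffer-only wells as negative control.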
WRN inhibitor – blocks human WRN helicase; 360,000 compounds, 0.46% hits; Potency, µM (doses to about 114 µM), inactives show at the highest dose activity change, negative = inhibition, most hits filed as inhibitors; WRN helicase unwinding, fluorescent forked duplex, kinetic; note: potency is the fitted concentration of half-maximal effect; % is set by controls: 0 for no effect and ±100 for the full control effect; nearly all actives have a fitted effect of over 55% in size
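Primary qHTS, 1536-well format. 20 nM WRN + compound, 15 min RT; start with 100 nM forked fluorophore/quencher duplex, 2 mM ATP (final); kinetic read ex 525/em 598 nm.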
POLK inh – DNA polymerase kappa (human) inhibition. Q9UBT6. purified Pol kappa, fluorescent DNA synthesis assay, 10 min. Potency, µM (top dose mostly 107 µM), inactives show top-dose activity, negative = inhibition, usual class: inhibitors. 400,000 compounds, 0.53% hits; note: potency is the fitted concentration of half-maximal effect; % is set by controls: 0 for no effect and ±100 for the full control effect
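Kinetic fluorescence screen: compound preincubated 15 min RT with 10 nM enzyme; 50 nM substrate (final) initiates; reads at 0/10 min.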
Pol eta inh – blocks human DNA polymerase eta activity; Q9Y253; recombinant Pol eta, fluorescent DNA replication assay; Potency, µM (series often up to 114 µM), without a hit: at the top dose activity change, negative = inhibition, most hits filed as inhibitors; 390,000 compounds, 1.2% hits; AID 588591; note: potency is the fitted concentration of half-maximal effect; % is set by controls: 0 for no effect and ±100 for the full control effect
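Pol eta (10 nM) was preincubated with compounds for 15 min at room temperature, after which fluorescent replication substrate (50 nM final) was added to start the reaction. Fluorescence was read kinetically at 0 and 10 min.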
PI5P4K alpha inh – inhibitors of human PI5P4K alpha | P48426 | PI5P4Kalpha enzyme, ADP-Glo luminescence, 60 min; stronger effect = lower value | max response, % | 330,000 compounds, 1.2% hits; active = max response of -50% or lower; inconclusive = between -30% and -50%; inactive = -30% or higher; note: value at the top dose of about 77 µM; % is set by controls: 0 for no effect and ±100 for the full control effect
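Controls without substrate or without enzyme flank wells where PI5P4Kalpha converts substrate using 5 microM ATP (final). Incubation lasts 60 minutes at room temperature; ADP formed is read by ADP-Glo luminescence.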
Pol beta inh-1 – DNA polymerase beta (human) inhibition; P06746; Pol beta primer extension/strand displacement, fluorescence kinetic; Potency, µM (series often up to 114 µM), for the others: at the top dose activity change, negative = inhibition, actives largely listed as inhibitors; 340,000 compounds, 1.3% hits; AID 485314; note: potency is the fitted concentration of half-maximal effect; % is set by controls: 0 for no effect and ±100 for the full control effect
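Human Pol beta at 10 nM; strand-displacement substrate 50 nM final. Compound exposure 15 min at room temperature before start, reaction 10 min at room temperature.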
Pol beta inh-2 – Inhibitors of human DNA polymerase beta, hit validation. shares compounds with Pol beta inh-1. Potency, µM, actives largely listed as inhibitors. Pol beta primer extension/strand displacement, fluorescence kinetic. 250 compounds, 87% hits. AID 540280; calls by dose curve; note: potency is the fitted concentration of half-maximal effect
Klenow counter – counter-screen for DNA polymerase beta inhibitors: Klenow fragment inhibition | shares compounds with Pol beta inh-1 | Klenow exo- polymerase counter-screen, fluorescent DNA substrate | activity change, negative = inhibition, % at 57.1 µM | 250 tested, under 10 active | AID 540300
HIV RT counter – HIV-1 RT inhibition, pol beta selectivity check. shares compounds with Pol beta inh-1. HIV-1 RT polymerase activity, counter-screen. activity % (negative = inhibition, positive = activation), % at 57.1 µM. 250 tested, under 10 active. AID 540301
POLB valid – validation of human DNA polymerase beta inhibitors | shares compounds with Pol beta inh-1 | radiolabeled primer extension gel assay, phosphorimager | inhibition, % at 10 µM | 110 compounds, 91% hits | AID 540325;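 active = inhibition at 10 µM of 30% or more; inconclusive = no clear call, values can overlap the other calls; inactive = inhibition at 10 µM under 30%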
TbPGK inh – TbPGK inhibition, hit validation. AID 686980. shares compounds with POLK inh. 500 compounds, 79% hits. Potency, µM (highest dose often 57.5 µM), inactives show top-dose activity change, negative = inhibition, usual class: inhibitors. TbPGK coupled GAPDH assay, Kinase-Glo luminescence; note: potency is the fitted concentration of half-maximal effect; % is set by controls: 0 for no effect and ±100 for the full control effect; nearly all actives have a fitted effect of over 65% in size
POLI cherry-pick – Human Pol iota inhibitor confirmatory assay; shares compounds with POLK inh; Pol iota primer extension, TAMRA/BHQ fluorescence; Potency, µM, usual class: inhibitors; 1,500 compounds, 77% hits; AID 720496; note: potency is the fitted concentration of half-maximal effect
* = called active by the depositor; u = inconclusive; x = not tested or not shown; [ ] = remark or other dose. Most compounds without a hit are left out; they make up all but 2.8% or so of the library. Unless noted, calls come from the whole dose curve; as a rule, active = well fitted curve in the direction sought with a large enough effect; inconclusive = small, poorly fitted or top-dose-only effect, or another doubt; inactive = no such curve, though single readings can be large; an effect the other way counts as inactive or inconclusive.

SMILES | Pol iota inh | WRN inhibitor | POLK inh | Pol eta inh | PI5P4K alpha inh | Pol beta inh-1 | Pol beta inh-2 | Klenow counter | HIV RT counter | POLI cherry-pick | others
O=C(Nc1nc(-c2cc3ccccc3oc2=O)cs1)c1ccco1 | -12% | -16% | -9% | u | -5 | 8.9µM* | 20* | -20 | 43 | u | POLB valid=41*
Cn1c(SCC(=O)Nc2ccc3nc(SCC(=O)N4CCCC4)sc3c2)nnc1-c1ccc(N)cc1 | 5.6µM* | u | 50µM* | u | u | 7.9µM* | 7.1* | 5 | 8 | x
O=C(/C=C/c1ccccc1Cl)Nc1ccc2c(c1)C(=O)NC2=O | u | u | u | u | -26 | 8.9µM* | 14* | -3 | 24 | u
O=C(Nc1cccc(-c2cn3ccccc3n2)c1)c1cc2ccccc2oc1=O | u | u | -17% | u | x | 4µM* | 5.6* | 28 | 48 | u
COc1cc(/C=C(/C#N)c2nc3ccccc3[nH]2)ccc1Oc1ncccc1[N+](=O)[O-] | u | u | -41% | u | x | 13µM* | 13* | -7 | 10 | u
Nc1nc(SCC(=O)c2cc(F)ccc2F)n[nH]1 | -2% | -3% | -8% | -7% | -9 | -24% | x | x | x | x
Cc1cccc(-n2nnnc2S(C)(=O)=O)c1 | u | x | -8%[60.1 µM] | 5% | x | -1% | x | x | x | x
C[C@H](CC[C@@H]1OC1(C)C)C1CC[C@H]2[C@@H]3CC=C4C[C@@H](O)CC[C@]4(C)[C@H]3CC[C@]12C (stereo partly specified) | x | x | 6%[19.4 µM] | x | x | x | x | x | x | x
CCOC(=O)c1cc(-c2ccc(N3CCOCC3)cc2)nn1-c1ccccc1C(=O)O | u | u | -16% | u | u | 13µM* | 20* | 10 | 21 | u
CCCCCCc1cc2cc(-c3nnc(-c4ccccc4OC)o3)c(=O)oc2cc1O | u | 45µM* | 20µM* | 8.9µM* | -88* | 14µM* | 7.1* | -21 | 9 | x | TbPGK inh=10µM*
Cc1cccc2nc(-c3cccc(NS(=O)(=O)c4ccccc4)c3)cn12 | u | x | 1% | x | x | 11% | x | x | x | x
CCCOc1ccc(CNC(=O)c2ccc(C)c(-n3c(C)nc4cccnc43)c2)cc1 | 38% | x | 6% | -14% | x | 12% | x | x | x | x
CN(C)c1ccc(/C=N\Nc2ccc([N+](=O)[O-])cc2[N+](=O)[O-])cc1Br | 15% | x | 2% | x | x | x | x | x | x | x
COc1cc(OC)cc(C(=O)Nc2ccc(Nc3ccccc3)cc2)c1 | -2% | -4% | -2% | -8% | -8 | 1% | x | x | x | x
CC1(OC(=O)C2CCCC2)C(=O)C=C2C=C3CCCCN3C=C2C1=O (stereo unspecified) | u | 6% | u | u | -3 | 13% | x | x | x | x
